Test results: PubChem BioAssay
The source made the active and inactive calls.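 The calls were made as follows: active = inhibition of the reporter signal at or above 50%; inactive = inhibition below 50%.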

Assay: inhibitors of poly I:C-induced TLR3 signaling, primary screen, cell-based, poly I:C stimulus, luciferase, 10K MLSCN set (AID 602277)
Conditions: HEK293-TLR3 RL24 IRF3 luciferase reporter, at 10 µM, hits give high values

Compound | inhibition
O=C(O)C1CC(=O)N(CCOc2ccccc2)C1 (centres undefined) | 15.8% (inactive)
COC(=O)c1ccc(NC(=O)C(C)N2C(=O)c3ccccc3C2=O)cc1 (centres undefined) | 3.26% (inactive)
COc1ccc(N2CCN(C(=O)COc3ccc4ccccc4c3)CC2)cc1 | 10.9% (inactive)
Cn1cc(CN2CCc3ccccc3C2)c2ccccc21 | 37.6% (inactive)
COC(=O)c1cn(NC(=O)c2cccnc2)c(=O)c2ccccc12 | 18.9% (inactive)
Cn1c(C(=O)NCCCN2CCCCCC2)cc2c(=O)n(C)c3ccccc3c21 | 79% (active)
O=C(Nc1nccs1)c1ccc(COc2ccccc2Br)o1 | -63.2% (inactive)
CC(C)Cn1c(CN(Cc2ccccc2)Cc2ccccc2)nc2c1c(=O)n(C)c(=O)n2C | 12.9% (inactive)
Cc1ccc(CCNC(=O)CC2Oc3ccc(C)cc3NC2=O)cc1 (centres undefined) | 2.52% (inactive)
COc1cc2c(=O)n(Cc3ccccc3)c(=O)n(CC(=O)NCc3ccco3)c2cc1OC | 21.5% (inactive)
O=C(Nc1ccc(Cl)cn1)c1cccnc1 | -34.8% (inactive)
CCSc1nc2ccccc2n1CC(N)=O | 20.8% (inactive)
CC1(c2ccc(Cl)cc2)NC(=O)N(CC(=O)NC(=O)NCc2ccco2)C1=O (centres undefined) | 18.4% (inactive)
O=C(Nn1cnnc1)C1Cc2ccccc2CN1S(=O)(=O)c1ccc(F)cc1 (centres undefined) | 24.9% (inactive)
Cc1cc(NCCN2CCCCC2)n2c(nc3ccccc32)c1C#N | 21.6% (inactive)
CCCSc1nnc(-c2ccccc2NC(=O)CC)c(=O)[nH]1 | -2.41% (inactive)
O=C(NCc1ccco1)c1ccc2c(=O)n(CC3CCCO3)c(=S)[nH]c2c1 (centres undefined) | 15.2% (inactive)
C[C@@H]1C[C@H](O)c2cc(Cl)ccc2N1 | 27.1% (inactive)
COc1cccc(NC(=O)COC(=O)c2cccnc2)c1 | 19.2% (inactive)
NC(=O)CCS(=O)(=O)CCN1CCCCC1 | 23.8% (inactive)
Cn1c(=O)n(CCN2CCOCC2)c(=O)c2c1nc1n2CCN1c1ccccc1 | 3.62% (inactive)
COC(=O)CSc1nnc(-c2cccs2)n1-c1ccc(Cl)cc1 | 15.7% (inactive)
COc1ccc(NC(=O)C(C)Oc2ccc(/C(C)=N\O)cc2)cc1 (centres undefined) | 19.2% (inactive)
CCOC(=O)c1ccccc1NC(=O)c1cccnc1 | 10.8% (inactive)
